Data on nine molecules can be found in PubChem BioAssay.

A short description of assay [1]: SU-DIPG-VI glioma cell viability, MIPE4.0 library, CellTiter-Glo luminescence, qHTS (AID 1347066; cut-off not given, nearly all actives have AC50 up to about 30 µM;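 also: cells exposed to compound for 48 hours before readout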). To be noted: CellTiter-Glo ATP luminescence. A general note: Cellular ATP, detected with luciferase, serves as a proxy for viable cell number.
Assay [2] in a line: JHH-DIPG-1 glioma cell viability, MIPE5.0 library, CellTiter-Glo luminescence, qHTS (AID 1347067; cut-off not given, nearly all actives have AC50 up to about 26 µM;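 also: cells exposed to compound for 48 hours before readout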). To be noted: JHH-DIPG-1 glioma viability, CellTiter-Glo ATP luminescence.
The nature of assay [3]: SU-DIPG-XXV glioma cell viability, MIPE5.0 library, qHTS (AID 1347068; cut-off not given, nearly all actives have IC50 up to about 30 µM). For orientation: Quantitative high-throughput screening tests each substance at several concentrations.
The nature of assay [4]: sensitizers of A549 cells to miR-34 induction, primary screen, imaging, A549 dox-inducible miR-34, nuclei and caspase counts (AID 1347080;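 active = compounds whose cell count with miR-34 switched on is under 0.7 times the count with it off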). To be noted: A549 miR-34 inducible, Hoechst nuclei count, 48 h.
Assay [5] can be described thus: phospholipid biosynthesis inhibitors in animal cells, primary screen, cell-based, LOPAC library, screen 4 (AID 1347384; call rule not given here). To be noted: phospholipid biosynthesis inhibition screen, at 10 µM.
The nature of assay [6]: viability rescue of complex I mutant cybrids, primary screen, cell-based, galactose medium, ATP luminescence (AID 1645843;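 active = z-score of at least 1.8 in each of two replicates, scored against plate mean and spread of sample wells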;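 also: positive z means more ATP and so rescue of galactose-driven cybrid death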). To be noted: complex I mutant cybrid cells, 72 h, stronger effect = higher value.
A short description of assay [7]: viability loss in pontine glioma line – cell-based, SU-DIPG-XXV, MIPE5.0, CellTiter-Glo, qHTS, dose response (AID 1347065; cut-off not given, nearly all actives have AC50 up to about 26 µM;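 also: cells exposed to compound for 48 hours before ATP readout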). To be noted: CellTiter-Glo ATP luminescence.
Assay [8] can be described thus: inhibitors of Cryptococcus chitosan production, flow cytometry, Cibacron Brilliant Red staining (AID 1347148; call rule not given here;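 also: compound exposure lasted three days at 37 degrees C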). To be noted: Cryptococcus neoformans chitosan, stronger effect = lower value; at 10 µM unless noted.
Assay [9] deals with Mitogen-activated protein kinase 7 (Homo sapiens) (UniProt Q13164). The assay can be described thus: ERK5 transactivation activators in reporter cells, primary screen, cell-based, HTS (AID 1508626;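 active = luciferase signal above three times the same-plate solvent-only control wells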;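 also: luciferase driven by Gal4-ERK5 fusion binding five Gal4 sites before minimal TATA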). To be noted: HeLa Gal4-ERK5 transactivation, 18 h, at 5 µM, stronger effect = higher value.
Mitogen-activated protein kinase 7 (Homo sapiens), sequence (Q13164 whole entry, looked up, the tested form may be a part): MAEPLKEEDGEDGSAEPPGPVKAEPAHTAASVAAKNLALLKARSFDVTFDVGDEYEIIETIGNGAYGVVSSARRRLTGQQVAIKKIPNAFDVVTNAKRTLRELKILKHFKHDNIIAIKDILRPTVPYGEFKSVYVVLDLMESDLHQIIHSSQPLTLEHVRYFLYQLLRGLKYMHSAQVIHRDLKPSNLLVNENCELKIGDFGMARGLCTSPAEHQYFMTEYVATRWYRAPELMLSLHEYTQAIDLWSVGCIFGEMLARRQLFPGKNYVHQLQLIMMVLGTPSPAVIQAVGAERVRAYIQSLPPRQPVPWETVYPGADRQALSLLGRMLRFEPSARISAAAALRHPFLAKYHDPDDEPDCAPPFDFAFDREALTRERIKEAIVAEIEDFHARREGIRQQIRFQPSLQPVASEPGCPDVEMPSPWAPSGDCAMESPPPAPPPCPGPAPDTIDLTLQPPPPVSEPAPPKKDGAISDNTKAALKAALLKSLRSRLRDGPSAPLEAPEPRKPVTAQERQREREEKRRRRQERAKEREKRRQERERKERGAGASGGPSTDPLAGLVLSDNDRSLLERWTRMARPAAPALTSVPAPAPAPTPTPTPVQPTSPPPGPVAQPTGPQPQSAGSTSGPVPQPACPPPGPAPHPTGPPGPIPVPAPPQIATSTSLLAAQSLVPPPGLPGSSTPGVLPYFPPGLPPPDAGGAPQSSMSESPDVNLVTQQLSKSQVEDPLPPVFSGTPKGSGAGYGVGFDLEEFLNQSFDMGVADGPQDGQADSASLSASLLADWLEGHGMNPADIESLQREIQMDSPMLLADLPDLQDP
The nature of assay [10]: survival rescue of mitochondrial mutant cells in low glucose, primary screen, MELAS cybrids, Rieske KO mouse fibroblasts, CellTiter-Glo (AID 1508586).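 Also: z relative to plate mean and SD of compound and empty wells.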
In assay [11] the target is NAD(+) hydrolase SARM1 (Homo sapiens) (UniProt Q6SZW1). As to the kind of experiment: SARM1 TIR NADase inhibitors, cell lysate, NAD-Glo luminescence (AID 1508614;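 active = compound whose remaining NAD level is above about 45 nM, limit read from the data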;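 also: higher remaining NAD means stronger inhibition of SARM1 NADase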). To be noted: SAM-TIR HEK293T lysate NADase, at 1 µM, stronger effect = higher value.
NAD(+) hydrolase SARM1 (Homo sapiens), sequence (Q6SZW1 whole entry, looked up): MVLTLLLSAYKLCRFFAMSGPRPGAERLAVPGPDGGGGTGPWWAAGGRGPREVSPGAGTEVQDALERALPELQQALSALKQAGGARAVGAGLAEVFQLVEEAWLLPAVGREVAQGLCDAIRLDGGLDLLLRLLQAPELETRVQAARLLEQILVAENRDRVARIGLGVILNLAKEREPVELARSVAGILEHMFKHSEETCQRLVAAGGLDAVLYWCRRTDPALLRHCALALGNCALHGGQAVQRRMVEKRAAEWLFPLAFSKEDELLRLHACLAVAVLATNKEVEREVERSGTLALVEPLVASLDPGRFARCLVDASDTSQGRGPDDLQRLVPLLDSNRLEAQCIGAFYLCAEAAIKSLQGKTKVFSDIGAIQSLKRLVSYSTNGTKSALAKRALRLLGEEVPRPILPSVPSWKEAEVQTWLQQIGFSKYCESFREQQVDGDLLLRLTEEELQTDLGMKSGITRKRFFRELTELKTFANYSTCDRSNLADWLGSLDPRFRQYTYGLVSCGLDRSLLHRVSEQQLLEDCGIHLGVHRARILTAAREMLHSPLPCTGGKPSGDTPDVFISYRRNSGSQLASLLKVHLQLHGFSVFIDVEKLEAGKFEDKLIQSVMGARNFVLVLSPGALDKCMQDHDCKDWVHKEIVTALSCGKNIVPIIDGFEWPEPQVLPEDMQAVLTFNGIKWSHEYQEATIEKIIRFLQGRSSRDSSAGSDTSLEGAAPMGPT
The mark [12] stands for this setting: stronger effect = lower value, cell number ratio, induced over uninduced.
The mark [13] stands for this setting: measured here: relative caspase fold change +Dox/-Dox.
[14] abbreviates: measured here: total cells with miR-34 induction, stronger effect = lower value.
The mark [15] stands for this setting: measured here: total cells without miR-34 induction.
Setting [16] is: MELAS cybrid survival, CellTiter-Glo 48 h, stronger effect = higher value.
Setting [17] is: Rieske KO mouse fibroblast survival, CellTiter-Glo 72 h.

“And” between values parts separate entries of the source, which are not always exact repeats. Equal entries are not always repeated. Records with an inconclusive call do not appear. The source made the active and inactive calls.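 The calls were made as follows, unless noted: active = mean z-score across replicates of 1.96 or higher in either the MELAS or the Rieske mutant cell line; inactive = the rest.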

By AC50 is commonly meant the concentration at which the activity in the assay is half-maximal.

On to `O=C1N(c2ccccc2)c2ccccc2C1(Cc1ccncc1)Cc1ccncc1`, for which the molecule was called inactive in assay [1], in assay [2], in [3] and in [5]. For the same molecule, the fold change in assay [4] (setting [12]) was 1.1 (inactive) and 0.81 (inactive) and 0.995 (inactive); in assay [4] (setting [13]), 1.28 and 1.84 and 1.46. In addition, the cell count in [4] (setting [14]) was 10000 and 7730 and 7820; in assay [4] (setting [15]) it was 9180 and 9540 and 7860. Besides, the z-score in assay [6] is -0.165 (inactive) and 0.43 (inactive) and -0.3 (inactive).
As for `COc1cc(/C=C/C(=O)CC(=O)/C=C/c2ccc(O)c(OC)c2)ccc1O`, in assay [7], the AC50 was 20.9 µM (active). The values for the fold change in [4] (setting [12]) and in [4] (setting [13]) were 0.955 (inactive) and 1.47, respectively. Further, the cell count in assay [4] (setting [14]) is 6170; in assay [4] (setting [15]) it was 6460. For the same molecule, the fold fluorescence in assay [8] was 8.92 [at 135.7 µM] (inactive). The luciferase signal in assay [9] was 44 AU (inactive).
Turning to `Nc1nc(N)nc(-c2cc(Cl)ccc2Cl)n1`, the molecule was classed as inactive in assay [1], in assay [2] and in assay [3]. Besides, the z-score was -0.19 (inactive) and -0.868 (inactive) and 0.283 (inactive) in assay [10] (setting [16]); 0.166 and -0.512 and 0.352 in assay [10] (setting [17]); 0.88 (inactive) and -0.09 (inactive) and 0.54 (inactive) in assay [6]. Moreover, the remaining NAD in assay [11] is 10 nM (inactive).
In the case of `CCCCOc1ccc(CC(=O)NO)cc1`, the molecule was classed as inactive in assay [7] and in assay [3]. Also, the fold change in [4] (setting [12]) is 0.904 (inactive) and 0.891 (inactive); in [4] (setting [13]) it was 1.17 and 0.62. The cell count was 7500 and 10000 in assay [4] (setting [14]); 8290 and 11200 in assay [4] (setting [15]). Moreover, the z-score in assay [10] (setting [16]) is -0.309 (inactive) and 0.359 (inactive); in [10] (setting [17]), 0.677 and -0.599. Further, the remaining NAD in assay [11] is 10 nM (inactive). Besides, in assay [9], the luciferase signal was 44 AU (inactive).
In the case of `COc1ccc2[nH]cc(CCNC(C)=O)c2c1`, the outcome in assay [1], in [2], in assay [3] and in assay [5] was inactive. In addition, the z-score in assay [10] (setting [16]) was -0.429 (inactive) and 0.313 (inactive) and -0.146 (inactive); in assay [10] (setting [17]) it was -0.494 and 0.0961 and -0.273; in assay [6], 0.52 (inactive) and 0.205 (inactive) and 0.655 (inactive). Moreover, the luciferase signal in assay [9] was 68 AU (inactive).
In the case of `C#C[C@]1(O)CC[C@H]2[C@@H]3[C@H](C)CC4=C(CCC(=O)C4)[C@H]3CC[C@@]21C`, the call in [7] and in assay [3] was inactive. Further, the fold change in [4] (setting [12]) was 0.908 (inactive) and 0.883 (inactive); in assay [4] (setting [13]) it was 0.948 and 1.2. The cell count in [4] (setting [14]) is 5910 and 8230; in [4] (setting [15]), 6510 and 9320. Moreover, the z-score is 0.727 (inactive) and 0.175 (inactive) in assay [10] (setting [16]); 0.291 and -0.0373 in [10] (setting [17]); -0.015 (inactive) in assay [6]. The remaining NAD in assay [11] was 10 nM (inactive).
Consider `COc1ccccc1N1CCN(CC(O)COc2cccc3ccccc23)CC1` (centres undefined), for which the molecule was called inactive in assay [1], in assay [2], in assay [3] and in assay [5]. Besides, in assay [11], the remaining NAD was 10 nM (inactive).
Consider `O=C1CCc2ccc(OCCCCN3CCN(c4cccc(Cl)c4Cl)CC3)cc2N1`, for which the concentration at half-maximal activity (AC50) in [7] is 13.2 µM (active). Moreover, the z-score in assay [10] (setting [16]) was -0.393 (inactive) and -1.22 (inactive) and -0.905 (inactive); in [10] (setting [17]), 0.269 and 1.31 and -0.2; in assay [6], -1.88 (inactive) and -2.22 (inactive). In addition, the remaining NAD in [11] is 10 nM (inactive).
On to `CN1CCC(=C2c3ccccc3C=Cc3ccccc32)CC1`, for which the outcome in [1], in assay [2], in assay [3] and in assay [5] was inactive. Further, the z-score was -0.307 (inactive) and -0.043 (inactive) and -1.41 (inactive) in [10] (setting [16]); -0.028 and 0.523 and -1.01 in [10] (setting [17]). The remaining NAD in [11] is 10 nM (inactive). In assay [9], the luciferase signal was 20 AU (inactive).
